In PubChem BioAssay AID1159580 (chemical genetic matrix, 2015):
In all, about 5,500 compounds went through this assay and about 2,000 (36%) were called active. Inconclusive results (about 18%) are left out. No stated cut-off is given here; in the data, active means normalized growth mostly below about 0.91 (no sharp cut-off); inconclusive means no clear call, values can overlap the other calls; inactive means mostly above about 0.92. Some of the results follow.

Test: chemical genetic growth profiling, strain panel (AID 1159580);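 further: tested at 20 µM; growth read once vehicle control cultures reached saturation at 30 °C; 1 = growth at the plate median or of vehicle wells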
Settings: growth OD

Measured: normalized growth

COC(=O)C[C@H]1C(C)(C)[C@H](O)[C@@H]2CC3=C4CC(O)O[C@@H](c5ccoc5)[C@]4(C)CCC3[C@@]1(C)C2=O (stereo partly specified)
inactive: S. cerevisiae deletion strains, locus YBR021W, strain FUR4, stronger effect = lower value 1.01 | S. cerevisiae deletion strains, locus YBR229C, strain ROT2, stronger effect = lower value 0.948 | S. cerevisiae deletion strains, locus YCL029C, strain bik1, stronger effect = lower value 0.969 | S. cerevisiae deletion strains, locus YDL035C, strain GPR1, stronger effect = lower value 0.974 | S. cerevisiae deletion strains, locus YDL074C, strain BRE1, stronger effect = lower value 0.966 | S. cerevisiae deletion strains, locus YDL101C, strain DUN1, stronger effect = lower value 0.99 | S. cerevisiae deletion strains, locus YDL185W, strain tfp1, stronger effect = lower value 0.971 | S. cerevisiae deletion strains, locus YDL192W, strain arf1, stronger effect = lower value 0.978 | S. cerevisiae deletion strains, locus YDR101C, strain arx1, stronger effect = lower value 0.983 | S. cerevisiae deletion strains, locus YDR162C, strain NBP2, stronger effect = lower value 0.984 | S. cerevisiae deletion strains, locus YDR318W, strain mcm21, stronger effect = lower value 0.992 | S. cerevisiae deletion strains, locus YDR388W, stronger effect = lower value 0.979 | S. cerevisiae deletion strains, locus YDR502C, strain sam2, stronger effect = lower value 1.02 | S. cerevisiae deletion strains, locus YEL061C, strain CIN8, stronger effect = lower value 0.974 | S. cerevisiae deletion strains, locus YER110C, stronger effect = lower value 0.985 | S. cerevisiae deletion strains, locus YER155C, strain BEM2, stronger effect = lower value 1 | S. cerevisiae deletion strains, locus YER167W, strain BCK2, stronger effect = lower value 0.969 | S. cerevisiae deletion strains, locus YGL078C, strain dbp3, stronger effect = lower value 1.03 | S. cerevisiae deletion strains, locus YGL086W, strain mad1, stronger effect = lower value 1 | S. cerevisiae deletion strains, locus YGL248W, strain PDE1, stronger effect = lower value 0.991 | S. cerevisiae deletion strains, locus YGR078C, strain PAC10, stronger effect = lower value 1.02 | S. cerevisiae deletion strains, locus YGR135W, strain pre9, stronger effect = lower value 1.07 | S. cerevisiae deletion strains, locus YGR229C, strain SMI1, stronger effect = lower value 1.02 | S. cerevisiae deletion strains, locus YGR252W, strain gcn5, stronger effect = lower value 1.03 | S. cerevisiae deletion strains, locus YHR030C, strain SLT2, stronger effect = lower value 0.996 | S. cerevisiae deletion strains, locus YHR079C, strain IRE1 (second series), stronger effect = lower value 0.993 | S. cerevisiae deletion strains, locus YHR094C, strain hxt1, stronger effect = lower value 0.984 | S. cerevisiae deletion strains, locus YHR129C, strain ARP1, stronger effect = lower value 0.99 | S. cerevisiae deletion strains, locus YHR200W, strain rpn10, stronger effect = lower value 0.999 | S. cerevisiae deletion strains, locus YIL066C, strain RNR3, stronger effect = lower value 0.948 | S. cerevisiae deletion strains, locus YIL073C, strain SPO22, stronger effect = lower value 0.964 | S. cerevisiae deletion strains, locus YIL125W, strain kgd1, stronger effect = lower value 0.986 | S. cerevisiae deletion strains, locus YIR030C, strain dcg1, stronger effect = lower value 0.99 | S. cerevisiae deletion strains, locus YJL095W, strain BCK1, stronger effect = lower value 0.993 | S. cerevisiae deletion strains, locus YJL134W, strain LCB3, stronger effect = lower value 0.971 | S. cerevisiae deletion strains, locus YJL168C, strain set2, stronger effect = lower value 0.991 | S. cerevisiae deletion strains, locus YJL187C, strain SWE1 (second series), stronger effect = lower value 1 | S. cerevisiae deletion strains, locus YJR043C, strain POL32, stronger effect = lower value 0.975 | S. cerevisiae deletion strains, locus YKL009W, strain mrt4, stronger effect = lower value 0.953 | S. cerevisiae deletion strains, locus YKL068W, stronger effect = lower value 0.985 | S. cerevisiae deletion strains, locus YKL085W, strain MDH1 (second series), stronger effect = lower value 0.988 | S. cerevisiae deletion strains, locus YKL085W, strain MDH1, stronger effect = lower value 0.988 | S. cerevisiae deletion strains, locus YKL190W, strain CNB1, stronger effect = lower value 0.98 | S. cerevisiae deletion strains, locus YKR001C, strain vps1, stronger effect = lower value 0.978 | S. cerevisiae deletion strains, locus YLR039C, strain RIC1, stronger effect = lower value 0.964 | S. cerevisiae deletion strains, locus YLR058C, strain SHM2, stronger effect = lower value 0.975 | S. cerevisiae deletion strains, locus YLR102C, strain apc9, stronger effect = lower value 0.991 | S. cerevisiae deletion strains, locus YLR262C, strain YPT6, stronger effect = lower value 0.99 | S. cerevisiae deletion strains, locus YLR268W, strain sec22, stronger effect = lower value 0.953 | S. cerevisiae deletion strains, locus YLR330W, strain CHS5, stronger effect = lower value 0.986 | S. cerevisiae deletion strains, locus YLR371W, strain rom2, stronger effect = lower value 0.986 | S. cerevisiae deletion strains, locus YLR418C, strain cdc73, stronger effect = lower value 0.975 | S. cerevisiae deletion strains, locus YML016C, strain PPZ1, stronger effect = lower value 0.977 | S. cerevisiae deletion strains, locus YML032C, strain rad52, stronger effect = lower value 0.976 | S. cerevisiae deletion strains, locus YML124C, strain tub3, stronger effect = lower value 0.992 | S. cerevisiae deletion strains, locus YMR078C, strain ctf18, stronger effect = lower value 0.989 | S. cerevisiae deletion strains, locus YMR223W, strain ubp8, stronger effect = lower value 1 | S. cerevisiae deletion strains, locus YMR307W, strain GAS1, stronger effect = lower value 0.951 | S. cerevisiae deletion strains, locus YNL067W, strain RPL9B, stronger effect = lower value 1.03 | S. cerevisiae deletion strains, locus YNL153C, strain GIM3, stronger effect = lower value 1.01 | S. cerevisiae deletion strains, locus YNL233W, strain BNI4, stronger effect = lower value 1.03 | S. cerevisiae deletion strains, locus YNL250W, strain rad50, stronger effect = lower value 0.998 | S. cerevisiae deletion strains, locus YNL271C, strain bni1, stronger effect = lower value 0.989 | S. cerevisiae deletion strains, locus YNL298W, strain CLA4, stronger effect = lower value 0.984 | S. cerevisiae deletion strains, locus YNL307C, strain MCK1, stronger effect = lower value 0.994 | S. cerevisiae deletion strains, locus YNR052C, strain pop2, stronger effect = lower value 1.04 | S. cerevisiae deletion strains, locus YOL012C, strain htz1 0.912 | S. cerevisiae deletion strains, locus YOL147C, strain pex11, stronger effect = lower value 0.989 | S. cerevisiae deletion strains, locus YOR061W, strain CKA2, stronger effect = lower value 0.944 | S. cerevisiae deletion strains, locus YOR069W, strain VPS5, stronger effect = lower value 0.986 | S. cerevisiae deletion strains, locus YOR136W, strain idh2, stronger effect = lower value 0.994 | S. cerevisiae deletion strains, locus YOR144C, strain elg1, stronger effect = lower value 0.991 | S. cerevisiae deletion strains, locus YOR184W, strain ser1, stronger effect = lower value 0.954 | S. cerevisiae deletion strains, locus YOR316C, strain cot1, stronger effect = lower value 0.992 | S. cerevisiae deletion strains, locus YPL241C, strain CIN2, stronger effect = lower value 0.988 | S. cerevisiae deletion strains, locus YPR119W, strain clb2, stronger effect = lower value 1.01 | S. cerevisiae deletion strains, locus YPR141C, strain kar3, stronger effect = lower value 0.989 | S. cerevisiae deletion strains, locus YPR163C, strain tif3, stronger effect = lower value 0.987 | S. cerevisiae deletion strains, locus YPR167C, strain met16, stronger effect = lower value 0.996 | S. cerevisiae deletion strains, strain wtn01, stronger effect = lower value 0.98 | S. cerevisiae strains, strain wild type, stronger effect = lower value 0.979
